Assay results: PubChem BioAssay AID720518 (National Center for Advancing Translational Sciences (NCATS), 2013)
Inconclusive results are not listed. Active and inactive are the calls of the source. Calls come from the whole dose curve.

Assay: qHTS for Inhibitors of Cell Surface uPA Generation: Wild-type Protective Antigen (WT-PrAg) Counterscreen for Cherry-picked Compounds; for activity (protection): 0% is about no effect
Conditions: cells, WT protective antigen toxicity counterscreen; series mostly up to 115 µM; activity (protection): at the top concentration
Potency is the fitted concentration of half-maximal effect.

SMILES	activity (protection)	Potency
O=C(CNS(=O)(=O)c1ccc(F)cc1)Nc1ccccc1	-0.098% (inactive)	
O=C(COc1ccc(C(=S)N2CCOCC2)cc1)N1CCOCC1	0.626% (inactive)	
CCCc1nc2c(=O)n(C)c(=O)[nH]c2n1CCC	0.862% (inactive)	
COc1ccc(-n2ncc3c(=O)n(CC(=O)NC(C)C)cnc32)cc1	-0.469% (inactive)	
CCCC1=NN(C(=O)Cc2ccc(OC)cc2)C(O)(C(F)(F)F)C1 (stereo not drawn)	-0.864% (inactive)	
COc1ccc(-c2nn(CCC#N)cc2C(=O)Nc2ccccc2)cc1OC	-0.28% (inactive)	
CCN(CC)CC(=O)Nc1sc2c(c1C(=O)c1ccccc1OC)CCC2		9.27 µM (active)
CN(C)c1cccc(C(=O)N(C)C2CCCN(Cc3ccccc3F)C2)c1 (stereo not drawn)		23.3 µM (active)
O=S(=O)(c1ccc2nc(N3CCN(c4ccccc4)CC3)ccc2c1)N1CCCCC1	2.08% (inactive)	
CC(O)[C@H]1CNC(=O)C(=O)N1CCc1cccc(F)c1 (stereo partly drawn)	1.24% (inactive)	
O=C1c2ccccc2[C@@H]2C[C@H](NC34CC5CC(CC(C5)C3)C4)[C@@H](O)CCN12	-1.03% (inactive)	
Cc1cccc(NC(=O)C2CCCN(S(=O)(=O)c3cccc4cccnc34)C2)c1 (stereo not drawn)	-1.51% (inactive)	
Cc1ccc2oc(C(=O)N(Cc3ccc(N(C)C)cc3)C3CCS(=O)(=O)C3)c(C)c2c1 (stereo not drawn)	-2.55% (inactive)	
Cc1ccccc1OCCC(=O)NNC(=O)c1ccccc1F	-0.207% (inactive)	
COc1ccc(/C(N)=N/OC(=O)Cc2ccccc2OC)cc1	0.289% (inactive)	
COc1ccc(NC(=O)CN2C(=O)CSc3ncccc32)cc1	1.25% (inactive)	
Cc1ccc(S(=O)(=O)N2CCC(C)CC2)cc1	0.504% (inactive)	
CCN(CC)CCCNC(=O)c1cn(C)c(=O)c2c1c1ccccc1n2C	4.64% (inactive)	
O=C(NC(=S)Nc1c(F)cc(F)cc1Br)c1ccc2c(c1)OCCO2	0.392% (inactive)	
CC1(c2cccc([N+](=O)[O-])c2)CC(C)(C)N(C(=O)c2ccccc2)c2ccccc21 (stereo not drawn)	-1.21% (inactive)	
COc1ccc(NS(=O)(=O)c2cc(NS(=O)(=O)c3cc(C(=O)O)ccc3OC)ccc2C)cc1	0.066% (inactive)	
Clc1ccccc1N1CCN(c2ncnc3nc[nH]c23)CC1	-0.131% (inactive)	
COc1ccccc1N1CCN(CC(=O)c2c(C)[nH]c3ccccc23)CC1	3.92% (inactive)	
